CYP2C19 act – increases human CYP2C19 enzyme activity; activation factor at 5 µM; AID 1025; 96,000 tested, under 10 active; recombinant CYP2C19, luciferin-H EGE luminescence; active compounds read high; 0 = fully inhibited enzyme, 1 = untreated enzyme; P33261;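 active = activation factor of at least 2 at 5 µM in the primary screen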
CYP2C9 act – increases human cytochrome P450 2C9 activity; P11712; recombinant CYP2C9, luciferin-H conversion, luminescence; active compounds read high; factor 1 = untreated enzyme, 0 = blocked; activation factor at 5 µM; actives 1.4% (n = 96,000); AID 1024;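 active = activation factor of 2 or more for CYP2C9 at a 5 µM dose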
CYP2C19 inh – blocks human cytochrome P450 2C19 | CYP2C19 Supersomes, luciferin-H EGE luminescence, 30 min | inhibition, % at 5 µM | actives 21% (n = 96,000);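 active = CYP2C19 inhibition above a set limit at 5 µM in the primary screen, cut at about 50% in these data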
D1 allo mod – D1 dopamine receptor (human) allosteric modulation; actives 5.9% (n = 58,000); AID 641; P21728; B-score at 10 µM; HEK293 D1, CRE-luciferase, dopamine EC30 potentiation; actives deviate in either direction;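 active = luminescence count or its row- and column-corrected plate score outside the 99.7% band of the plate's sample wells, on either side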
CYP2C9 inhib – blocks human cytochrome P450 2C9; P11712; actives 20% (n = 96,000); inhibition, % at 5 µM; CYP2C9 Supersomes, luciferin-H conversion, luminescence;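 active = blocking of liver enzyme CYP2C9 beyond about 50% at 5 µM, limit read from the data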
DAT uptake mod – modulates human dopamine transporter uptake under cocaine; LLC-PK1 hDAT cells, [14C]-dopamine uptake with cocaine IC80; actives deviate in either direction; B-score at 10 µM; Q01959; AID 449768; actives 1.3% (n = 110,000);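 active = Z score or B-score, a plate-position-corrected score, falls beyond the plate's 99.7% confidence bounds, in either direction; inactive = both scores lie inside the 99.7% bounds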
Target sequence (Q01959 whole entry, looked up): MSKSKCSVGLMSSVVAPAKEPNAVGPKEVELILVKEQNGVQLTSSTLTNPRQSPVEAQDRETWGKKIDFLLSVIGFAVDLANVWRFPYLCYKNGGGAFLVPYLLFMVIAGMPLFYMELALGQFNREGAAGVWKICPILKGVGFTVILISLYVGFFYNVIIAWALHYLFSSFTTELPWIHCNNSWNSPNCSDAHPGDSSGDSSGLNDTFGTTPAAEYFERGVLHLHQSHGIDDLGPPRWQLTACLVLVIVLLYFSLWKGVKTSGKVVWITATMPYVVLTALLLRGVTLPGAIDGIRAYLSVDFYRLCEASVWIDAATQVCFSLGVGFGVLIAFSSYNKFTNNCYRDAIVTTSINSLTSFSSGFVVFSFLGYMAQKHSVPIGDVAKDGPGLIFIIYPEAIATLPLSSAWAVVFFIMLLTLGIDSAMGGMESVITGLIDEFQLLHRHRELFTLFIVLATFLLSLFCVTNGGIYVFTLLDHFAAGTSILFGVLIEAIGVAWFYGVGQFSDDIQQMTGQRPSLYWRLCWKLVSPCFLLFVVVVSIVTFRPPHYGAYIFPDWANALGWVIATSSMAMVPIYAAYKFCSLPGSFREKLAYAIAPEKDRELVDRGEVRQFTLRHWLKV
D1 PAM confirm – D1 receptor (human) allosteric modulation, confirmed. shares compounds with D1 allo mod. HEK293 D1 CRE-luciferase, dopamine EC30 potentiation; active compounds read high. luminescence at 10 µM. actives 88% (n = 2,200);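 active = luminescence in either of two replicates above the same-plate mean plus 3 SD of the low-dose dopamine control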
D1 no dopamine – activates D1 CRE-luciferase signal without dopamine present | shares compounds with D1 allo mod | HEK293 D1 CRE-luciferase, luminescence, no dopamine; active compounds read high | luminescence at 10 µM | actives 0.8% (n = 1,900) | AID 646; in the data active = luminescence above about 3900
Isoprot counter – isoproterenol response counter-screen activity for D1 modulators; shares compounds with D1 allo mod; HEK293 D1 CRE-luciferase, isoproterenol EC30 counter-screen; calls only at 10 µM; actives 63% (n = 2,200);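 active = luminescence in either replicate above plate mean of wells with a partly effective reference agonist dose plus 3 SD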;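 note: isoproterenol raises cAMP through native beta-adrenoceptor Gs so signal bypasses D1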
Large screens that a line does not name were inactive (follow-up assays come after a bar, where shown). Most compounds without a hit are left out; they make up all but 28% or so of the library.

COc1cc(C2C(C#N)=C(N)Oc3cc(C)n(CC4CCCO4)c(=O)c32)cc2c1OCO2 (stereo unspecified)	none
O=C(CSc1nc(Nc2ccccc2)nc(N2CCOCC2)n1)Nc1ccc2c(c1)OCCO2	CYP2C19 inh 61.1, D1 allo mod 3.4, CYP2C9 inhib 60.4 | D1 PAM confirm 8860 | Isoprot counter active
CCOC(=O)CSc1nnc(CNC(=O)Cc2ccccc2)n1C	none
CCCn1c(=O)c2ccccc2n2c(SCc3nc4ccccc4s3)nnc12	CYP2C19 inh 90, D1 allo mod 6.7, CYP2C9 inhib 72 | D1 PAM confirm 7964 | D1 no dopamine inactive | Isoprot counter inactive
Cc1ccc(-n2ncc(C#N)c2/N=C/N2CCCCCC2)cc1	CYP2C19 inh 96.6, D1 allo mod 20, CYP2C9 inhib 90.7 | D1 PAM confirm 17800 | D1 no dopamine inactive | Isoprot counter active
N#Cc1cc2c(nc1SCc1cccnc1)CCCCC2	CYP2C19 inh 80.0, D1 allo mod 10.2 | D1 PAM confirm 23880 | D1 no dopamine inactive | Isoprot counter active
CCOC(=O)c1c(N)nn(C(C)=O)c1-c1ccccc1	D1 allo mod 20 | D1 PAM confirm 19148 | D1 no dopamine inactive | Isoprot counter active
CCOc1ccc(C2=Nn3c(nnc3-c3ccc(OC)cc3)SC2)cc1	D1 allo mod 7.77 | D1 PAM confirm 11104 | D1 no dopamine inactive | Isoprot counter active
Cc1cccc(N2CCN(C(=O)C(NS(=O)(=O)c3cccs3)c3ccccc3)CC2)c1C (stereo unspecified)	none (no result: D1 allo mod)
O=C1CNCc2[nH]c3ccccc3c2N1c1ccccc1	none
CCOC(=O)CSc1nc2c(sc(=S)n2Cc2ccco2)c(=O)n1-c1ccccc1	CYP2C19 inh 60, D1 allo mod 4.5, CYP2C9 inhib 69 | D1 PAM confirm 8252 | D1 no dopamine inactive | Isoprot counter inactive
Cc1nnc(NC(=O)CSc2nnc(Cc3cccn3C)n2CCc2ccccc2)s1	none
COc1ccccc1-c1nc(S(=O)(=O)c2ccc(Cl)cc2)c(N(C)C)o1	none
COc1ccc(-n2c(SCC#N)nnc2-c2ccc(NS(=O)(=O)c3ccc(C)cc3)cc2)cc1	CYP2C19 inh 90, D1 allo mod 9.9, CYP2C9 inhib 94 | D1 PAM confirm 21068 | D1 no dopamine inactive | Isoprot counter active
CCOC(=O)Cc1nnc(NC(=O)c2ccccc2OCC)s1	D1 allo mod 2.7 (no result: CYP2C19 act, CYP2C9 act, CYP2C19 inh, CYP2C9 inhib) | D1 PAM confirm 8096 | D1 no dopamine inactive | Isoprot counter active
CCc1noc2c1/C(=N\O)CC(c1ccccc1)C2 (stereo unspecified)	CYP2C19 inh 75.8, D1 allo mod 17.2, CYP2C9 inhib 72.5 | D1 PAM confirm 25792 | D1 no dopamine inactive | Isoprot counter active
CC1CCN(CCc2nc3cc(NC(=O)NC4CCCCC4)ccc3n2C)CC1	none (no result: D1 allo mod)
Cc1c(C(=O)NCCSCc2ccc(Cl)cc2Cl)cccc1[N+](=O)[O-]	none (no result: D1 allo mod)
COc1cccc(C2C(C#N)=C(N)Oc3cc(C)n(Cc4ccco4)c(=O)c32)c1 (stereo unspecified)	none
COc1cc(CNCc2cccs2)ccc1OCC(N)=O	none (no result: D1 allo mod)
O=C(OCCN1C(=O)c2ccccc2C1=O)c1cc(S(=O)(=O)N2CCOCC2)ccc1Cl	CYP2C19 inh 78.5, D1 allo mod 3.39, CYP2C9 inhib 85.5 | D1 PAM confirm 9076 | D1 no dopamine inactive | Isoprot counter active
CCOC(=O)c1c(C)nc(-c2ccccc2)nc1N	CYP2C19 inh 82, D1 allo mod 4.1, CYP2C9 inhib 67 | D1 PAM confirm 8680 | D1 no dopamine inactive | Isoprot counter active
COc1ccc(C2=Nn3c(nnc3-c3cccnc3)SC2)cc1	D1 allo mod 5.6 (no result: CYP2C19 act, CYP2C9 act, CYP2C19 inh, CYP2C9 inhib) | D1 PAM confirm 10056 | D1 no dopamine inactive | Isoprot counter active
CC1CCN(S(=O)(=O)c2cccc(C(=O)O)c2)CC1	none (no result: D1 allo mod)
CC1(C)Cc2nc(-c3ccccc3)n3cnnc3c2CO1	D1 allo mod 9.5 | D1 PAM confirm 13436 | D1 no dopamine inactive | Isoprot counter active
CN(C)c1nc(N)nc(CSc2n[nH]c(-c3ccccc3)n2)n1	D1 allo mod 7.8 | D1 PAM confirm 9244 | D1 no dopamine inactive | Isoprot counter active
CC(C)(C)OC(=O)N1CCN(C(=O)OCC2c3ccccc3-c3ccccc32)CC1C(=O)O (stereo unspecified)	none (no result: CYP2C19 act, CYP2C9 act, CYP2C19 inh, D1 allo mod, CYP2C9 inhib)
CCN(CC)CCNc1nc(-c2ccco2)c2c(c1C#N)CC(C)(C)OC2	none (no result: D1 allo mod)
Cc1ccc(CNc2nc3ccccc3n3nnnc23)cc1	D1 allo mod 3.4 | D1 PAM confirm 15516 | D1 no dopamine inactive | Isoprot counter inactive
CS(=O)(=O)N1CCN(c2ccccc2NC(=O)c2ccco2)CC1	none (no result: D1 allo mod)
Cn1cnc2c(NCc3ccco3)ncnc21	none (no result: CYP2C19 act, CYP2C9 act, CYP2C19 inh, D1 allo mod, CYP2C9 inhib)
CC(C)(C)[C@H]1C=C(C(=O)NCc2nc3ccccc3[nH]2)O[C@@H](OCc2ccc(CO)cc2)C1	none (no result: CYP2C19 act, CYP2C9 act, CYP2C19 inh, D1 allo mod, CYP2C9 inhib)
COc1cccc(-c2cc(C(F)(F)F)nc(NCc3ccco3)n2)c1	D1 allo mod 3 (no result: CYP2C19 act, CYP2C9 act, CYP2C19 inh, CYP2C9 inhib) | D1 PAM confirm 7368 | Isoprot counter active
CC1(OC(=O)C2CCCC2)C(=O)C=C2C=C(c3ccsc3)N(CCc3c[nH]c4ccccc34)C=C2C1=O (stereo unspecified)	none (no result: CYP2C19 act, CYP2C9 act, CYP2C19 inh, D1 allo mod, CYP2C9 inhib)
c1ccc(C2=Nn3c(nnc3-c3cccnc3)SC2)cc1	D1 allo mod 4.9 | D1 PAM confirm 11260 | D1 no dopamine inactive | Isoprot counter inactive
Cc1cccc(C2Nc3ccccc3C(=O)N2c2ccc(F)cc2)n1 (stereo unspecified)	none (no result: CYP2C19 act, CYP2C9 act, CYP2C19 inh, D1 allo mod, CYP2C9 inhib)
COCCCNc1oc(-c2ccccc2F)nc1C#N	CYP2C19 inh 66.5, D1 allo mod 5.83, CYP2C9 inhib 58.2 | D1 PAM confirm 11980 | D1 no dopamine inactive | Isoprot counter active
CC(C)CCNC(=O)C(c1ccncc1)N(Cc1cccs1)C(=O)Cn1nnc(-c2ccc(F)cc2)n1 (stereo unspecified)	none (no result: CYP2C19 act, CYP2C9 act, CYP2C19 inh, D1 allo mod, CYP2C9 inhib)
Cc1ccc(C(=O)OCC(=O)Nc2ccccc2)cc1NC(=O)c1ccco1	D1 allo mod 4.4 | D1 PAM confirm inactive | D1 no dopamine inactive | Isoprot counter inactive
Nc1ncnc2nc(SCC(=O)N3CCN(c4ccccc4)CC3)[nH]c12	none
Cc1ccc(S(=O)(=O)N2CCC(=O)N(C(COCc3cccc(Cl)c3)C(C)C)CC2)cc1 (stereo unspecified)	none (no result: CYP2C19 act, CYP2C9 act, CYP2C19 inh, D1 allo mod, CYP2C9 inhib)
CCCCn1c2nc3ccccc3nc2c2c(=O)n(CCC)cnc21	none
O=C(Cc1sc(-c2ccccc2Cl)nc1-c1ccccc1)Nc1ccccc1	none (no result: D1 allo mod)
COc1cccc(-n2nnc3c(=O)n(CC(=O)NC4CCCC4)cnc32)c1	D1 allo mod 4.4 | D1 PAM confirm inactive | D1 no dopamine inactive | Isoprot counter inactive
C=CCSc1nc2c(c(=O)[nH]c(=O)n2C)n1C(C)C	D1 allo mod 9.5 | D1 PAM confirm 11684 | D1 no dopamine inactive | Isoprot counter active
COCCCNc1c2c3c(cccc3[nH]c1=O)C(=O)c1ccccc1-2	D1 allo mod 3, CYP2C9 inhib 61 | D1 PAM confirm 8772 | D1 no dopamine inactive | Isoprot counter inactive

From PubChem
